Here are results for eight compounds from PubChem BioAssay (EPA / NIEHS).

Assay [1] concerns the target Bile acid receptor (Homo sapiens) (UniProt Q96RI1). The experiment in a line: ATG_IR1_CIS: Attagene CIS-FACTORIAL HepG2 Assay for human Nuclear Receptor Subfamily 1 Group H Member 4 (NR1H4), IR1 submotif (AID 2282946). The settings on record: IR1 reporter transcription, actives raise or lower the signal. In outline: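 Transient MRTU transfection, HepG2; 24 h dosing; RNA → RT-PCR → 6-FAM primer extension → HpaI digest → capillary electrophoresis fluorescence. Gain/loss of signal fitted relative to DMSO.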

A short description of assay [2]: ATG_GRE_CIS: Attagene CIS-FACTORIAL HepG2 Assay for human Glucocorticoid Response Elements (GRE) (AID 2282947). The settings on record: HepG2 GRE cis-reporter, Attagene multiplex mRNA; actives raise or lower the signal. In outline:
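Following 24 h chemical exposure of transiently transfected HepG2 cells, total RNA was reverse-transcribed and reporter cDNA amplified, fluorescently labelled and sized by capillary electrophoresis. Signal gain or loss was fitted relative to DMSO vehicle.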

Assay [3] in a line: ATG_ISRE_CIS: Attagene CIS-FACTORIAL HepG2 Assay for human Interferon Regulatory Factor 1 (IRF1) binding to an Interferon-Stimulated Response Element (ISRE) (AID 2282948). The settings on record: HepG2 ISRE cis-reporter (Attagene), mRNA transcription readout; actives raise or lower the signal. In outline: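 Quantitation relies on labelled RT-PCR fragments separated by capillary electrophoresis. Human HepG2 cells bearing cis-promoter reporter constructs were treated 24 h; DMSO served as baseline for bidirectional fitting.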

Assay [4] in a line: ATG_M_06_CIS: Attagene CIS-FACTORIAL HepG2 Assay for M06 Transcription Factor (Internal Marker) (AID 2282950). The settings on record: HepG2 Attagene CIS-FACTORIAL M06 internal marker reporter; actives raise or lower the signal. In outline: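 Fluorescence-labelled RT-PCR products from cis-promoter reporter units, cut with HpaI and resolved by capillary electrophoresis, give the signal. Cells are human HepG2, dosed for 24 h. Serves as background control, fitted relative to DMSO.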

Assay [5] addresses Hypoxia-inducible factor 1-alpha (Homo sapiens) (UniProt Q16665). Nature of the assay: ATG_HIF1a_CIS: Attagene CIS-FACTORIAL HepG2 Assay for human Hypoxia Inducible Factor 1 (HIF1A) (AID 2282951). The settings on record: HepG2 Attagene cis-factorial HIF1a reporter transcription; actives raise or lower the signal. In outline:
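Fluorescence intensity of capillary-separated, 6-FAM-labelled reporter amplicons gives mRNA induction in HepG2 cells carrying transfected cis-promoter reporter units; cells exposed 24 h, responses fitted up or down from DMSO.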

Assay [6] concerns the target Hepatocyte nuclear factor 6 (Homo sapiens) (UniProt Q9UBC0). Nature of the assay: ATG_HNF6_CIS: Attagene CIS-FACTORIAL HepG2 Assay for human Hepatocyte Nuclear Factor 6 (HNF6) (AID 2282952). The settings on record: HepG2 Attagene cis-factorial HNF6 reporter transcription; actives raise or lower the signal. In outline:
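Transiently transfected HepG2 cells expressing cis-regulated reporter transcription units were exposed to chemical for 24 h in a 24-well format. Reporter transcript abundance was determined by fluorescence capillary electrophoresis.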

For assay [7], the target named is Heat shock factor protein 1 (Homo sapiens) (UniProt Q00613). Nature of the assay: ATG_HSE_CIS: Attagene CIS-FACTORIAL HepG2 Assay for human Heat Shock Transcription Factor 1 (HSE) (AID 2282953). The settings on record: HepG2 HSE cis-reporter, Attagene RNA transcription; actives raise or lower the signal. In outline: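 After a 24 h incubation with test chemical, transfected HepG2 cells were harvested for RNA; reporter transcripts were measured by RT-PCR and capillary electrophoresis. Values reflect gain or loss of signal relative to DMSO.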
Chain of Heat shock factor protein 1 (Homo sapiens) (Q00613 whole entry, looked up): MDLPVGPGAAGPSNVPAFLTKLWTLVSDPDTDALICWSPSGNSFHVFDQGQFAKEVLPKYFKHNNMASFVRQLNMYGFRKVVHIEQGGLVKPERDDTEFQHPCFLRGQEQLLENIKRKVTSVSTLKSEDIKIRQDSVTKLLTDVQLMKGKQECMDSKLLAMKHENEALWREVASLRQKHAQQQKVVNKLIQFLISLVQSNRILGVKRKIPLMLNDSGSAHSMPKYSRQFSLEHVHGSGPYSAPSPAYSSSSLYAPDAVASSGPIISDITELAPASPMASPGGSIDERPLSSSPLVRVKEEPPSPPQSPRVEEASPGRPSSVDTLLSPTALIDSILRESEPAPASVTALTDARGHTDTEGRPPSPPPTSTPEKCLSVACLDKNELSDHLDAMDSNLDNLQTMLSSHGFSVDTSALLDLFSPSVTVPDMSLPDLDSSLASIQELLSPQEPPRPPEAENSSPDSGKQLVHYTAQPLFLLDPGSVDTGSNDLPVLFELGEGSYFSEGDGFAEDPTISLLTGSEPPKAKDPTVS

The nature of assay [8]: ATG_MRE_CIS: Attagene CIS-FACTORIAL HepG2 Assay for human Metal Responsive Element (MRE) (AID 2282954). The settings on record: HepG2 MRE cis-reporter transcription, Attagene multiplex; actives raise or lower the signal. In outline:
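Step one: transfect HepG2 with cis-regulated reporter units. Step two: dose 24 h. Step three: isolate RNA, RT-PCR, 6-FAM label, HpaI digest, capillary electrophoresis. Fit bidirectionally to DMSO.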

A short description of assay [9]: ATG_PBREM_CIS: Attagene CIS-FACTORIAL HepG2 Assay for human Phenobarbital-responsive Enhancer Module (PBREM) (AID 2282955). The settings on record: HepG2 PBREM cis-reporter, Attagene multiplexed transcription; actives raise or lower the signal. In outline: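 Cells were transfected with cis-element reporter units and treated for 24 h, after which RNA was extracted and reporter transcripts measured by RT-PCR and capillary electrophoresis.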

A short description of assay [10]: ATG_PXRE_CIS: Attagene CIS-FACTORIAL HepG2 Assay for human Pregnane X Receptor Element (PXRE) (AID 2282957). The settings on record: HepG2 Attagene CIS-FACTORIAL PXRE reporter, mRNA; actives raise or lower the signal. In outline:
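Cis-element reporter mRNA in human hepatoma HepG2 cells is measured 24 h post-dosing by RT-PCR, primer-extension labeling and capillary electrophoresis; gain or loss of signal is fitted relative to DMSO.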

Assay [11] in a line: ATG_PPRE_CIS: Attagene CIS-FACTORIAL HepG2 Assay for human Peroxisome Proliferator-activated Response Element (PPRE) (AID 2282958). The settings on record: HepG2 PPRE cis-element reporter, Attagene transcription factor profiling; actives raise or lower the signal. In outline: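 In this cell-based multiplex, a PPRE cis element drives a reporter sequence in transiently transfected HepG2 cells. Following 24 h treatment, labeled cDNA amplicons are sized and quantified by capillary electrophoresis, with DMSO defining baseline.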

The nature of assay [12]: ATG_RORE_CIS: Attagene CIS-FACTORIAL HepG2 Assay for human RAR-related Orphan Receptor Element (RORE) (AID 2282959). The settings on record: HepG2 Attagene cis-factorial RORE reporter, mRNA; actives raise or lower the signal. In outline:
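Endogenous factor activity at a cis response element is read as reporter transcript levels in HepG2 cells, 24 h post-dose. Transcripts are quantified by RT-PCR with capillary electrophoresis, and data fitted in both directions against DMSO.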

Assay [13] can be described thus: ATG_Sox_CIS: Attagene CIS-FACTORIAL HepG2 Assay for human SRY-box transcription factor (SOX) (AID 2282960). The settings on record: HepG2 Attagene cis-factorial SOX reporter, mRNA; actives raise or lower the signal. In outline:
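Measures mRNA induction of a SOX1-associated reporter in HepG2 after 24 h dosing. Fluorescently labelled RT-PCR fragments are separated by capillary electrophoresis, and gain or loss relative to DMSO control is fitted.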

The target in assay [14] is Transcription factor Sp1 (Homo sapiens) (UniProt P08047). Nature of the assay: ATG_Sp1_CIS: Attagene CIS-FACTORIAL HepG2 Assay for human Specificity Protein 1 (Sp1) (AID 2282961). The settings on record: HepG2 Sp1 cis-reporter transcription, actives raise or lower the signal. In outline:
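Cells: HepG2, transiently transfected with cis-regulated multiplexed reporters. Exposure: 24 h. Detection: reporter transcripts amplified, fluorescently labeled, restriction-digested and sized by capillary electrophoresis. Analysis: bidirectional fit relative to DMSO.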

A short description of assay [15]: ATG_SREBP_CIS: Attagene CIS-FACTORIAL HepG2 Assay for human Sterol Regulatory Element Binding (SREBP) (AID 2282962). The settings on record: HepG2 Attagene cis-factorial SREBP reporter, mRNA; actives raise or lower the signal. In outline:
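Twenty-four hours after chemical dosing of transfected HepG2 cultures, reporter RNA was converted to cDNA, amplified, end-labelled with 6-FAM and resolved by capillary electrophoresis. Responses were fitted relative to DMSO.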

Assay [16] has as its target Signal transducer and activator of transcription 3 (Homo sapiens) (UniProt P40763). Nature of the assay: ATG_STAT3_CIS: Attagene CIS-FACTORIAL HepG2 Assay for human Signal Transducer and Activator of Transcription 3 (STAT3) (AID 2282963). The settings on record: HepG2, Attagene cis-factorial STAT3 reporter transcription; actives raise or lower the signal. In outline: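 Transcript-level reporter assay. HepG2 transient MRTU transfection, 24 h exposure, fluorescence detection after RT-PCR and CE; DMSO baseline.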

The nature of assay [17]: ATG_TA_CIS: Attagene CIS-FACTORIAL HepG2 Assay for human TA Basal Promoter (AID 2282964). The settings on record: HepG2 Attagene CIS-factorial TA basal promoter reporter; actives raise or lower the signal. In outline: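 Multiplexed mRNA reporter assay, HepG2, 24 h. Reporter cDNA amplified, 6-FAM primer-extended, HpaI-cut, CE-sized; DMSO = negative control and baseline.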

The nature of assay [18]: ATG_TCF_b_cat_CIS: Attagene CIS-FACTORIAL HepG2 Assay for human T-Cell-Factor with beta-catenin (TCF/b-cat) (AID 2282965). The settings on record: HepG2 TCF/beta-catenin cis-reporter transcription, actives raise or lower the signal. In outline: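 HepG2 cells transiently transfected with multiple cis-promoter-regulated reporter transcription units, so endogenous transcription factor activity is measured. Reporter mRNA read 24 hours after dosing by RT-PCR, fluorescent labelling and capillary electrophoresis; bidirectional fitting against DMSO.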

For assay [19], the target named is Paired box protein Pax-6 (Homo sapiens) (UniProt P26367). Nature of the assay: ATG_Pax6_CIS: Attagene CIS-FACTORIAL HepG2 Assay for human Paired Box 6 (PAX6) (AID 2282956). The settings on record: HepG2 CIS-FACTORIAL PAX6 reporter transcription, RNA readout; actives raise or lower the signal. In outline: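 After twenty-four hours of chemical exposure, transfected HepG2 cells are harvested for RNA. Cis-promoter reporter transcripts are amplified, fluorescently labelled and sized by capillary electrophoresis, with gain and loss of signal scored against DMSO.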
Chain of Paired box protein Pax-6 (Homo sapiens) (P26367 whole entry, looked up): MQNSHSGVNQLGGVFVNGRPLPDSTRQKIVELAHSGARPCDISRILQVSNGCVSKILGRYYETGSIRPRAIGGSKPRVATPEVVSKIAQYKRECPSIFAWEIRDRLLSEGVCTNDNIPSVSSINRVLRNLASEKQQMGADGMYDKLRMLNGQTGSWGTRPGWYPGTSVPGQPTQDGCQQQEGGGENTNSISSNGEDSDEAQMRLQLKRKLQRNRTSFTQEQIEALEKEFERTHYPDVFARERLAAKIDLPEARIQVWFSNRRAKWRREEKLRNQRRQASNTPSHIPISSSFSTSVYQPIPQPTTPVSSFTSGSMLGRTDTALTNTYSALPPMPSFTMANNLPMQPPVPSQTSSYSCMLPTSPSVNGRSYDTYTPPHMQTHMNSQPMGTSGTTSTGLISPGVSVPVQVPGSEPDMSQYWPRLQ

Assay [20] is described as follows: ATG_M_32_CIS: Attagene CIS-FACTORIAL HepG2 Assay for M32 Transcription Factor (Internal Marker) (AID 2282949).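 Also: background control marker of the multiplexed CIS panel rather than a real target.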 The settings on record: HepG2 Attagene cis-factorial M32 reporter, mRNA; actives raise or lower the signal. In outline: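 Fluorescent capillary electrophoresis peaks of HpaI-digested, FAM-labelled RT-PCR reporter products give the signal. Source: transiently transfected human liver HepG2 cells, 24 h after chemical dosing; bidirectional fitting against DMSO.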

Active and inactive are the calls of the source. The calls were made as follows: active = hit-call score of the fitted dose curve at least 0.9, where 1 is the maximum; inactive = score below 0.9.

Chain of Signal transducer and activator of transcription 3 (Homo sapiens) (P40763 whole entry, looked up): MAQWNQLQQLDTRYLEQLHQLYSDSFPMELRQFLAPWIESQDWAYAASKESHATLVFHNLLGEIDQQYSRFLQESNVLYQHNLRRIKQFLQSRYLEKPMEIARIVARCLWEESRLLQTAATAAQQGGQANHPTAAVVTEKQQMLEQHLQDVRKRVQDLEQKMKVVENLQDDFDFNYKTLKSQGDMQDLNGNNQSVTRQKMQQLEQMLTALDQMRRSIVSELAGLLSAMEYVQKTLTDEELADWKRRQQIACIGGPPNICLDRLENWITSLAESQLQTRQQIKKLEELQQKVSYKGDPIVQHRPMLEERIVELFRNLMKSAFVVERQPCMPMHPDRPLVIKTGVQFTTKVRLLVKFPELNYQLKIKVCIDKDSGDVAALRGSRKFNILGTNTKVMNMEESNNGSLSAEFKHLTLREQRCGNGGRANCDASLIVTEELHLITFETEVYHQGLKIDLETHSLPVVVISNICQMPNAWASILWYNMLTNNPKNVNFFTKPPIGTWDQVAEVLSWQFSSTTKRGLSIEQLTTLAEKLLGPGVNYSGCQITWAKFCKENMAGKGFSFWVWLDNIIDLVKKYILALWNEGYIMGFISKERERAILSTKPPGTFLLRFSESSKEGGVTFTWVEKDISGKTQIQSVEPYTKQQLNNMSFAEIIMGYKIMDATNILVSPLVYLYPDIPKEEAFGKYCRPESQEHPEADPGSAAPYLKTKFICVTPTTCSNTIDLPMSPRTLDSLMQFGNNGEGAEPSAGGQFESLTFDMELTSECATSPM
Chain of Transcription factor Sp1 (Homo sapiens) (P08047 whole entry, looked up): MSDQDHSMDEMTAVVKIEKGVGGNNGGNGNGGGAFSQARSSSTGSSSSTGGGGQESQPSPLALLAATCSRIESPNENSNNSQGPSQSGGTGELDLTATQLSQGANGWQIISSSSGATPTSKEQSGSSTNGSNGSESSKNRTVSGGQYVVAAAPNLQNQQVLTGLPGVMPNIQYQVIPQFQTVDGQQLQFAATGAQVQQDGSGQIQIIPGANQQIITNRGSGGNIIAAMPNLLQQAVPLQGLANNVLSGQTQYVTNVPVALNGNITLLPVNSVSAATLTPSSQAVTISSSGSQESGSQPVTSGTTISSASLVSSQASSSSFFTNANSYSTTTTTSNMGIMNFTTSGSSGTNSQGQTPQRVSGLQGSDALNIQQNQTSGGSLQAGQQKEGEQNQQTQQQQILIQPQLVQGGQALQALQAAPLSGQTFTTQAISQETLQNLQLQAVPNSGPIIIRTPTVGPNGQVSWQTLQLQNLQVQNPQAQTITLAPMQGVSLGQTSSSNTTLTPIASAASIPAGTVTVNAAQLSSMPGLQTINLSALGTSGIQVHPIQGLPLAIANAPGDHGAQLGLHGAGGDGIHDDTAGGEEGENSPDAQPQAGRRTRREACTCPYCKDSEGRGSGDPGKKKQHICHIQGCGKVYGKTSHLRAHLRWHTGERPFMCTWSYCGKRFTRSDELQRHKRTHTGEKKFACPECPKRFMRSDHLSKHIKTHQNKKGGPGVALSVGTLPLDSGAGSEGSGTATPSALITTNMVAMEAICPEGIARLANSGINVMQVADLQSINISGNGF
Chain of Hypoxia-inducible factor 1-alpha (Homo sapiens) (Q16665 whole entry, looked up): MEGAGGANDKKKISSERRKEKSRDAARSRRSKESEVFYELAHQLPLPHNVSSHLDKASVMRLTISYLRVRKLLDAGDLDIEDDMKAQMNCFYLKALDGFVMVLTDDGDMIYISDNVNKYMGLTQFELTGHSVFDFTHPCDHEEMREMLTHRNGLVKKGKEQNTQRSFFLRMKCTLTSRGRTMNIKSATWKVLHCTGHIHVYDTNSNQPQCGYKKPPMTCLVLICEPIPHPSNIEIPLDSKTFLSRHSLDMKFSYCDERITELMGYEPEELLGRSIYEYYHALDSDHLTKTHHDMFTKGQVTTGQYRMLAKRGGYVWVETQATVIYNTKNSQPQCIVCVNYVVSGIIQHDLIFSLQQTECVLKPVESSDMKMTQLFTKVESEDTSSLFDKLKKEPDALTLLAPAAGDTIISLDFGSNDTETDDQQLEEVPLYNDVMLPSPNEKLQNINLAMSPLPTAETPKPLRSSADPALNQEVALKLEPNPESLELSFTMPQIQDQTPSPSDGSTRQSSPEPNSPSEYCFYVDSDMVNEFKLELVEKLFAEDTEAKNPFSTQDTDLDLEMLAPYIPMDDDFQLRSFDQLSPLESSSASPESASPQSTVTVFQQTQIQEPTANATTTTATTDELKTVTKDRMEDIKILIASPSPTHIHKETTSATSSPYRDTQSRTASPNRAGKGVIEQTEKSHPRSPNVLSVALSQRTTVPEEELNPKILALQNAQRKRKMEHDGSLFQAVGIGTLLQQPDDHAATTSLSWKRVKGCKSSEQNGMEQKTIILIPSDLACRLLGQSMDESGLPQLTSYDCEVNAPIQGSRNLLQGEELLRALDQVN
Chain of Bile acid receptor (Homo sapiens) (Q96RI1 whole entry, looked up): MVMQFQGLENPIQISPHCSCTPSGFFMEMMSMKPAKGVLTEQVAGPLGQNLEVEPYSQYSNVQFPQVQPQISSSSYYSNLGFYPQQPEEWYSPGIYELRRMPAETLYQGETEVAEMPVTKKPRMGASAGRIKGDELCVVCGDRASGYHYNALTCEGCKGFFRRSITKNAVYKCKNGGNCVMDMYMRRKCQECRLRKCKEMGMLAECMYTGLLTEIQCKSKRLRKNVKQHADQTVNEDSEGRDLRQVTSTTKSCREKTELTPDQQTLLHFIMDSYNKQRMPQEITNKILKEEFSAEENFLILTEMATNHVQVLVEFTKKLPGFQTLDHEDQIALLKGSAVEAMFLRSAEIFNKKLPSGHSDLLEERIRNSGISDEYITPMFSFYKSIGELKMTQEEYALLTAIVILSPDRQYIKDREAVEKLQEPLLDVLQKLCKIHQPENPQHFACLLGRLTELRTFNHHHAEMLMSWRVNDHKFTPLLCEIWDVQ
Chain of Hepatocyte nuclear factor 6 (Homo sapiens) (Q9UBC0 whole entry, looked up): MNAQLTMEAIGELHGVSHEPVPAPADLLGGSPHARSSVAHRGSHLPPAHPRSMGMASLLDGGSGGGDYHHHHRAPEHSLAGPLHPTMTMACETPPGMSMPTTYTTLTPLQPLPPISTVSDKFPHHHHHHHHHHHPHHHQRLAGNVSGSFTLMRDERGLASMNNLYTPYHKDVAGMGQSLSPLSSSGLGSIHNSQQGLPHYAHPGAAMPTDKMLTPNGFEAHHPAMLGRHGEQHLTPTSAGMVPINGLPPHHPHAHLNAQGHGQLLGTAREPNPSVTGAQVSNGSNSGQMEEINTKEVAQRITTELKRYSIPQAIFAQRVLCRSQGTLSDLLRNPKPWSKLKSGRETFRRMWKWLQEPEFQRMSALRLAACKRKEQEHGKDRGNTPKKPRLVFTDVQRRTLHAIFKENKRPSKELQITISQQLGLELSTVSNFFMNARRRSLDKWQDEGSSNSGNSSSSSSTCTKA

Take `C=CC(=O)OCC(F)(F)C(F)F`: the result in assay [1], in [2], in assay [4], in assay [5], in [6] and in assay [7] was inactive. Also, the outcome in [9], in assay [10], in assay [11], in assay [12], in assay [13] and in [14] was inactive. Besides, the result in [15], in assay [16] and in assay [17] was inactive. For the same compound, the AC50 in assay [3] was 150 µM (active); in assay [8], 117 µM (active); in assay [18], 89.3 µM (active).

As for `O=[N+]([O-])c1cc(Cl)ccc1Cl`, the call in assay [1], in assay [2], in [3], in assay [4], in assay [5] and in assay [6] was inactive. The compound was classed as inactive in assay [7], in assay [8], in [9], in assay [19], in [11] and in assay [12]. Besides, the call in assay [13], in assay [14], in assay [15], in assay [16], in [17] and in assay [18] was inactive. Further, the AC50 in [10] is 56.2 µM (active).

On to `N#Cc1ccc(O)cc1`, for which the call in [1], in assay [2], in [3], in [20], in [4] and in assay [5] was inactive. Moreover, the outcome in assay [6], in assay [7], in assay [8], in assay [9], in assay [10] and in [11] was inactive. For the same compound, the call in assay [13], in assay [14], in [15], in assay [16], in assay [17] and in assay [18] was inactive.

For `CC(Cl)CN(C)C` (configuration not stated), the call in assay [1], in assay [2], in assay [3], in assay [20], in [4] and in assay [5] was inactive. In addition, the outcome in [6], in assay [7], in assay [8], in [9], in assay [10] and in assay [11] was inactive. Besides, the compound was called inactive in assay [12], in [13], in [14], in [16], in assay [17] and in [18].

As to `CC(C)Nc1ccc(Nc2ccccc2)cc1`, the result in assay [1], in assay [2], in assay [4], in assay [5], in [6] and in [8] was inactive. In addition, the result in assay [9], in [11], in [12], in [13], in assay [14] and in assay [16] was inactive. The outcome in assay [17] and in assay [18] was inactive. Moreover, the AC50 is 43.2 µM (active) in assay [3], 49.6 µM (active) in assay [7] and 1.97 µM (active) in assay [10].

Consider `O=C(O)C(F)(F)C(F)(F)C(=O)O`, for which the outcome in assay [1], in assay [2], in assay [3], in [4], in assay [5] and in [6] was inactive. Besides, the call in [7], in [8], in assay [9], in assay [10], in [11] and in [12] was inactive. The compound was called inactive in [13], in [14], in assay [16], in assay [17] and in assay [18].

For `N#C/C=C/c1ccccc1`, the result in assay [1], in assay [2], in [3], in assay [20], in [4] and in [5] was inactive. The compound was classed as inactive in [6], in assay [7], in [8], in assay [9], in [10] and in [11]. Moreover, the compound was called inactive in assay [12], in [13], in assay [14], in assay [16], in assay [17] and in assay [18].

Consider `O=NN1CCCC1`, for which the call in [1], in assay [2], in [3], in assay [4], in assay [5] and in assay [6] was inactive. In addition, the compound was classed as inactive in assay [7], in [8], in [9], in assay [19], in assay [10] and in assay [11]. In addition, the call in assay [13], in assay [14], in assay [16], in [17] and in assay [18] was inactive.

The term AC50 denotes the concentration at which the activity in the assay is half-maximal.
